Screening data as filed in PubChem BioAssay.
The list is not random: actives were taken first. Their share in the collection is about 12%.
WT yeast gro inh = growth inhibition of WT yeast, mitochondrial fusion screen; mitochondrial fusion phenotypic screen, WT strain; inhibition, % at 10 µM; 190,000 tested, 2.1% active; AID 1362; in the data active means inhibition above about 58%; tested in S. cerevisiae
Insulin prom up = MIN6 insulin promoter up-regulation | MIN6 insulin promoter-GFP reporter, high-content imaging; active compounds read high | z-score at 5 µM | 190,000 tested, 0.3% active | AID 1625;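 active means z-score above 3 at 5 µM with at least 500 cells counted in the well; inconclusive means wells under 500 cells, flagged as cytotoxic or low count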
KCC2 mod = KCC2 (human) Cl- transport modulation | 190,000 tested, 2.2% active | Q9H2X9 | AID 1456 | KCC2 cells, thallium flux FluoZin-2 fluorescence | B-score of Tl+ flux slope (higher = more flux/activation; lower = inhibition) at 10 µM;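 active means thallium flux slope and its plate-corrected score both differing from the plate sample mean at a set confidence after two filtering rounds, in either direction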;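 further: slope of fluorescence scaled to starting intensity during 10 to 20 s after thallium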
Lmaj promast = reduces viability of Leishmania major promastigotes; inhibition, % at 10 µM; resazurin fluorescence viability; 200,000 tested, 9% active; in the data active means inhibition above about 50%;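 further: promastigotes grown with compound for 44 hours at 28 °C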
INS promoter inh = TRM-6 insulin promoter activity inhibition; TRM-6 cells (human fetal islet line), insulin promoter-eGFP reporter, imaging; reporter expression induced with tamoxifen; inhibition, % at 2 µM; 130,000 tested, 0.9% active; AID 1273;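 active means inhibition above the mean plus 3 SD, with well images judged a real hit on visual review, cut at about 60% in these data, passing the limit was not always enough; inconclusive means inhibition over the cutoff but images rejected on review; inactive means inhibition not above the cutoff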
ROMK primary = modulators of human ROMK potassium channel. P48048. Tet-inducible ROMK, thallium flux fluorescence; actives lie on both sides. B-score at 10 µM. 130,000 tested, 2% active. AID 1918;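 active means signal ratio slope over the read window, or its plate-corrected B-score, at least 3 SD from the plate mean, either direction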;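 further: B-score of the F/F0 ratio slope over 7 to 12 s after thallium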
Target sequence (P48048 whole entry, looked up): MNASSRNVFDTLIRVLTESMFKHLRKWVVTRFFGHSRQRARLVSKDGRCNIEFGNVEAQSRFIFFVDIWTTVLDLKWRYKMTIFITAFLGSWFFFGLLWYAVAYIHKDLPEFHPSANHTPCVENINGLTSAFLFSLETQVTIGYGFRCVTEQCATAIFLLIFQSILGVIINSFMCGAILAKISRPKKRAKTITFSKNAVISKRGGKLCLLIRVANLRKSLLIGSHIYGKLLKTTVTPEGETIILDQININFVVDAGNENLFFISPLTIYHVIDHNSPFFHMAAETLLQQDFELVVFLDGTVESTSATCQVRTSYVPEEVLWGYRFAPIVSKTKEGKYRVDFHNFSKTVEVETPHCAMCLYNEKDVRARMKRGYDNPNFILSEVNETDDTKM
ROMK retest = confirmation of human ROMK potassium channel modulators; ROMK thallium flux, fluorescence ratio; active compounds read low; 3,000 tested, 54% active; AID 1917; normalized thallium flux (F/F0 slope) at 10 µM; shares compounds with ROMK primary;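 active means Flux at 10 µM at least 3 SD below or above vehicle control mean in one or both replicates; inconclusive means no clear call, values can overlap the other calls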
Numbers without * were called inactive; ? = inconclusive; . = not tested or not shown.

SMILES	WT yeast gro inh	Insulin prom up	KCC2 mod	Lmaj promast	INS promoter inh	ROMK primary	ROMK retest
O=C(Nc1cccc(O)c1)C(Cc1ccccc1)N1C(=O)c2cccc3cccc(c23)C1=O (stereo not given)	4.4	2.18	0.152	3.6	10.0	-0.0982	.
CCO[C@H]1OC(C(=O)NCc2ccccc2)=C[C@@H](C2CC2)[C@@H]1CCCO	-13.3	-0.82	-0.538	1.0	.	.	.
NC(=S)N/N=C\c1c2ccccc2cc2ccccc12	29.3	-0.51	1.24	15.4	-5.9	-1.83	.
C=CCn1c(-c2csc3ccccc23)n[nH]c1=S	3.2	-0.72	0.00116	11.7	15.5	-1.14	.
CCCn1c(SCC(=O)NC23CC4CC(CC(C4)C2)C3)n[nH]c1=O	-11.1	-0.38	-0.375	0.7	11.8	.	.
COc1ccc(CN(C)C2CCCCC2)c(C)c1C	-3.0	0.37	2.39	49.9	12.9	-4.04*	0.0677*
COc1cccc(N2CCN(c3ncnc4c3cnn4-c3ccc(C)cc3C)CC2)c1	26.8	0.31	-1.31	6.9	.	.	0.0713
COC(=O)c1c(NC(=O)Cc2cccs2)sc2c1CCC(C)C2 (stereo not given)	24.9	-4.19	.	1.1	36.4	.	.
CCC(=O)Nc1ccc(C(=O)NNC(=O)c2ccc([N+](=O)[O-])cc2)cc1	-3.6	1.28	0.56	-5.7	.	0.654	.
CCOc1ccccc1-c1nc(C(N)=O)c2[nH]c(=O)n(-c3ccccc3)c2n1	-4.0	-0.16	.	18.7	-28.6	-0.0811	.
CC(C)c1ccc(NC(=O)C(c2ccccc2)N2CC(=O)Nc3ccccc32)cc1 (stereo not given)	10.8	1.42	0.132	33.1	-4.8	1.91*	0.0785
CCOC(=O)Cc1csc(CC(N)=O)n1	.	0.26	-0.597	.	.	.	.
N/C(=N\OC(=O)c1ccco1)c1ccc(Br)cc1	-7.2	-0.19	-1.06	1.1	-15.8	.	.
CN1CCN(CCCN2c3ccccc3Sc3ccc(Cl)cc32)CC1	93.9*	0.02	0.00451	99.7*	-14.3	.	0.0481*
Cc1c(C(=O)O)oc2ccc(S(=O)(=O)NC3CCCCCCC3)cc12	2.1	1.15	-0.0969	-9.2	55.6	0.51	.
CCOC(=O)C1=C(C)NC(C)=C(C(=O)OCC)C1c1sccc1C	5.0	-0.39	.	95.8*	.	-5.27*	0.0484*
COC(=O)CCCCC1SCC2NC(=O)NC21O (stereo not given)	-23.4	-0.13	0.27	-5.4	-9.6	0.19	.
Cn1c(SCC(=O)NNC(=O)Nc2ccccc2)nnc1-c1ccccc1	.	-0.28	-0.746	.	.	0.58	.
CCSc1nnc2c(n1)[nH]c1c(C)cccc12	24.1	-0.47	.	32.4	9.1	.	.
O=C(NCc1cccs1)c1cc(-c2ccccc2)nc2ccccc12	-4.7	-0.09	0.645	-0.3	0.0	-1.75	.
CC(=O)CSc1nc2cc3c(cc2cc1C#N)OCCO3	-0.8	0.18	-1.2	22.4	-346.1	-3.26*	0.0543*
CCn1cc(C(=O)OCC(=O)N(C)Cc2ccccc2)c(=O)c2ccc(C)nc21	-10.2	-1.14	0.304	-6.5	.	2.93*	0.0781
O=C(Nc1ccc2c(c1)OCCO2)c1ccc(Br)c(S(=O)(=O)N2CCOCC2)c1	20.2	-0.96	.	0.6	0.0	-1.6	.
FC(F)C(F)(F)c1cc(-c2ccccc2)n[nH]1	.	0.12	0.0263	.	.	.	.
Cc1nn(C)c(Oc2ccccc2)c1CCNS(=O)(=O)c1ccccc1	0.8	0.42	-0.151	18.8	.	.	.
SMILES	WT yeast gro inh	Insulin prom up	KCC2 mod	Lmaj promast	INS promoter inh	ROMK primary	ROMK retest
Cc1cc(C)n2c(=O)c3ccc(Cl)cc3nc2c1C#N	53.2	0.73	-1.27	-6.4	-82.9	2.52	.
CCOC(=O)c1cc2ccccc2n1CCN(CC)CC	-4.6	-0.11	2.48	5.9	-77.8	4.96*	?
CCOC(=O)COc1c(Br)cc(/C=C2\SC(=O)N(CC(=O)N3CCCC3)C2=O)cc1OC	-7.1	-0.2	-0.00447	2.1	-1.7	-4.67*	0.0572*
CCOC(=O)c1ccc(NC(=O)NCCN2CCCCC2)cc1	0.8	0.12	0.0684	-2.1	.	.	.
COCCn1c(C)cc(C(=O)CSc2ccc(NC(C)=O)cc2)c1C	-12.4	-1.08	1.22	-2.9	15.2	2.11	.
Cc1ccc(S(=O)(=O)N(C)C)cc1NC(=O)COc1ccc(-c2nnco2)cc1	.	-0.99	0.365	.	.	.	.
CCOC(=O)c1oc2ccc(Br)cc2c1NC(=O)CN1CCN(C)CC1	8.7	1.89	.	2.8	9.4	.	.
O=C(CSc1nnc(-c2ccncc2)o1)NCc1ccccc1Cl	-1.6	0.72	0.6	-2.2	13.3	0.00078	.
O=C(Cn1ncc(Cl)c(Cl)c1=O)N1CCc2ccccc21	-11.5	1.7	.	87.0*	-430.8	-3.35*	?
Cn1c(/C(C#N)=C/c2cccc(O)c2)nc2ccccc21	-9.0	0.28	-2.31	89.2*	.	-5.04*	0.0486*
CC(=O)/C(=N\Nc1ccccc1)Sc1nnc(-c2ccccc2)n1-c1ccccc1	-2.0	-0.12	-1.1	9.5	-53.6	0.147	.
COc1ccc(CC(=O)Nc2cccc(-c3nnc(-c4ccccc4)o3)c2)cc1OC	-9.4	-1.85	-2.14	5.2	-5.4	.	0.064*
Fc1ccc(-c2ccnc(=S)[nH]2)cc1	13.9	0.91	.	0.6	-12.5	.	.
CCCOc1cc(C)c(S(=O)(=O)NC2CC(C)(C)NC(C)(C)C2)cc1C	3.6	-0.12	-0.113	97.2*	-16.2	-4.41*	0.0624*
CC(=O)Nc1cccc(C(=O)/C=C/c2ccc(N(C)C)cc2)c1	24.6	.	-2.57	6.8	-23.1	-3.7*	0.0479*
CC1C/C(=C/c2cccs2)C(=O)/C(=C/c2cccs2)C1 (stereo not given)	14.5	0.01	0.253	-1.8	-17.2	2.93*	0.0713
Cc1nc(N)sc1C(=O)N/N=C/c1ccc([N+](=O)[O-])cc1	.	.	0.895	.	.	0.00948	.
CCCSc1nnc(Cn2c(=O)sc3ccccc32)n1-c1ccccc1	19.6	2.2	-0.739	11.2	.	.	.
O=C(Nc1ccc2oc(-c3cccnc3)nc2c1)c1cccnc1	-7.7	-0.2	0.906	6.1	.	-5.09*	0.0799
Cc1cc(C(F)(F)F)nc(SCC(=O)NC2=NC(=O)C(C)S2)n1 (stereo not given)	-8.0	-0.08	.	-6.9	-150.0	.	.
N#Cc1ccc(NC(=O)COC(=O)CCNS(=O)(=O)c2ccccc2)cc1	-19.8	0.11	-0.783	45.1	22.2	.	.
CC(C)OC(=O)c1nnc(-c2ccccc2)nc1OC(C)C	-3.5	-0.65	.	-3.6	-21.9	.	.
CC1=NN(C(=O)c2ccccc2Cl)C(O)(c2cccnc2)C1 (stereo not given)	-15.0	0.74	-0.605	-0.8	50.0	0.246	?
CCCNc1nc(Cl)nc(NC(C)(C)C)n1	4.3	-0.13	0.445	5.7	.	-3.78*	0.0533*
Cc1ccc(-c2csc(NC(=O)C[n+]3cc(-c4ccccc4)n4c3CCC4)n2)cc1	.	-0.64	-2.29	.	.	-6.15*	0.0601*
